# Experimental data: PubChem BioAssay (NCATS)
# Results filed as inconclusive are left out. Activity calls are given as the source filed them. Calls come from the whole dose curve; as a rule, active = well fitted cell-killing curve with a large enough effect; inconclusive = small, poorly fitted or top-dose-only effect; inactive = no such curve, though single readings can be large or run the other way.
# Assay: qHTS of pediatric cancer cell lines to identify multiple opportunities for drug repurposing: Primary screen for NB1643 cells (AID 1347099); note: nearly all actives have a fitted effect of over 50% in size
# Settings: NB1643 neuroblastoma viability, CellTiter-Glo luminescence, 48 h; series mostly up to 46 µM; activity change, negative = cytotoxic: at the top concentration
# Description: Drug repurposing or repositioning has been offered as a strategy for drug development in oncology programs. This approach has special potential for childhood cancers and other rare or orphan diseases, where the expected return on new drug development has been a disincentive to pharmaceuticals. […] In this project we exploit the poly-pharmacology of drugs to discover new indications via phenotypic screening of a panel of 19 well-characterized cell lines derived from solid tumors seen in children and adolescents. The goal is to identify approved drugs with previously unrecognized anticancer properties that has the potential to reveal new mechanisms and biological processes involved in carcinogenesis or drug resistance. We employed a titration-based paradigm (quantitative high-throughput screening or qHTS), where all compounds were tested at multiple concentrations for their effect on cell viability. Concentration-response curves (CRCs) were derived directly from the primary screen, and both potency and efficacy values were used to identify compounds with robust bioactivity profiles. We screened the NIH Chemical Genomics Center (NCGC) Pharmaceutical Collection (NPC) and Mechanism Interrogation Plate (MIPE) small molecule collections of approved and investigational compounds against these cell lines; and measured metabolically active cells after 48 hours of compound treatment as a proxy for cell viability. […] Assay Submitter: Nathalia J. Martinez, National Center for Advancing Translational Sciences, National Institutes of Health, Rockville, MD, USA; email: natalia.martinez@nih.gov Shen, M et al. Quantitative high-throughput phenotypic screening of pediatric cancer cell lines identifies multiple opportunities for drug repurposing. Oncotarget 2017 Dec 19;9(4):4758-4772. PMID 29435139.
# The cells were obtained from University of North Carolina (UNC), Pediatric Preclinical Testing Program (PPT), and Coriell Institute (CI). qHTS cell viability assay: Cells were assayed in growth media at a density of 500-1,000 cells/well. Five microliters of cells were dispensed into 1,536-well, white, solid-bottom, TC-treated plates (Greiner Bio One) using a multidrop dispenser and incubated at 37 degrees C, 5% CO2, under a humidified atmosphere for 5 hours. Twenty-three nanoliters of compounds and controls (neutral control DMSO or positive control bortezomib at final concentration of 2.3 µM) were subsequently transferred by Kalypsys pintool. For primary screens, the MIPE collection was tested at 11-point dilutions (final concentrations range from 0.78 nM to 46 µM) and the NPC collection at 8-point dilutions (final concentrations range from 0.59 nM to 46 µM). Compounds tested in follow-up screens were assayed at 11-point dilutions. Cells were incubated for 48 hours, followed by addition of 3 µL of CellTiter-Glo (Promega). After a 15 min incubation at room temperature, samples were analyzed for luminescence intensity using a ViewLux High-throughput CCD imager equipped with clear filters.
# Potency is the fitted concentration of half-maximal effect.
Compound,"activity change, negative = cytotoxic",Potency
CC(=O)N[C@H]1[C@@H]([C@H](O)[C@H](O)CO)OC(C(=O)O)=C[C@@H]1N=C(N)N,5.42% (inactive),–
C[N+]1(C)[C@@H]2C[C@@H](OC(=O)C(O)(c3cccs3)c3cccs3)C[C@H]1[C@@H]1O[C@@H]12,6.48% (inactive),–
c1cc(CN2CCCNCCNCCCNCC2)ccc1CN1CCCNCCNCCCNCC1,1.64% (inactive),–
CC(C)(O)[C@H]1CC[C@@](C)([C@H]2[C@@H](O)C[C@@]3(C)[C@@H]4C[C@H](O[C@@H]5O[C@H](CO)[C@@H](O)[C@H](O)[C@@H]5O)[C@H]5C(C)(C)[C@@H](O[C@@H]6OC[C@@H](O)[C@H](O)[C@@H]6O)CC[C@@]56C[C@@]46CC[C@]23C)O1,0.215% (inactive),–
CCN(CC)CCNC(=O)c1c(C)[nH]c(C=C2C(=O)Nc3ccc(F)cc32)c1C,–,38.2 µM (active)
COc1cc(C[C@@H](CO)[C@H](CO)Cc2ccc(O)c(OC)c2)ccc1O,–,0.59 µM (active)
CCCCCCCN(CC)CCCC(O)c1ccc(NS(C)(=O)=O)cc1 (stereo not given),-3.3% (inactive),–
COC[C@H](NC(=O)c1cnc(C)s1)C(=O)N[C@@H](COC)C(=O)N[C@@H](Cc1ccccc1)C(=O)[C@@]1(C)CO1,–,0.132 µM (active)
C=C1C(=O)O[C@H]2[C@@H]1CCC(C)=CCC[C@@]1(C)O[C@@H]21,–,8.33 µM (active)
CC[C@H]1OC(=O)[C@H](C)[C@@H](O[C@H]2C[C@@](C)(OC)[C@@H](O)[C@H](C)O2)[C@H](C)[C@@H](O[C@@H]2O[C@@H](C)C[C@H](N(C)C)[C@@H]2O)[C@](C)(O)C[C@@H](C)C(=O)[C@H](C)[C@@H](O)[C@]1(C)O,14.4% (inactive),–
CCc1c(O)cc(O)c(C(=O)c2ccc(OCCN3CCOCC3)c(OC)c2)c1CC(=O)N(CCOC)CCOC,–,0.935 µM (active)
Cn1cc(CNCC2CCN(c3ncc(C(=O)NO)cn3)CC2)c2ccccc21,–,0.148 µM (active)
C=CC(=O)Nc1ccc2ncnc(Nc3ccc(OCc4cccc(F)c4)c(Cl)c3)c2c1,–,0.0743 µM (active)
C[C@H]1COc2c(N3CCN(C)CC3)c(F)cc3c(=O)c(C(=O)O)cn1c23,6.95% (inactive),–
COc1cc2c(cc1OC)[C@@H]1C(=O)c3ccc4c(c3O[C@@H]1CO2)C=CC(C)(C)O4,–,3.32 µM (active)
Cn1cc(C=CC(=O)c2cccc(F)c2)cc1C=CC(=O)NO,–,4.69 µM (active)
COc1cc(OC)cc(-c2ccc3ncc4ccc(=O)n(-c5ccc(N6CCNCC6)c(C(F)(F)F)c5)c4c3c2)c1,–,11.8 µM (active)
NC(=O)N1CCC(CC(=O)N2CCC([C@H]3c4ncc(Br)cc4CCc4cc(Cl)cc(Br)c43)CC2)CC1,–,14.8 µM (active)
CCCCC(=O)O[C@]1(C(=O)CO)[C@@H](C)C[C@H]2[C@@H]3CCC4=CC(=O)C=C[C@]4(C)[C@@]3(F)[C@@H](O)C[C@@]21C,29.7% (inactive),–
O=C(O)CCCCC(CCSCc1ccccc1)SCc1ccccc1 (stereo not given),–,10.5 µM (active)

Compound,"activity change, negative = cytotoxic",Potency
CC(C)OC(=O)[C@H](C)N[P@](=O)(OC[C@H]1O[C@@H](n2ccc(=O)[nH]c2=O)[C@](C)(F)[C@H]1O)Oc1ccccc1,-19.3% (inactive),–
C=CCNc1c(O)cc2c(O)c1C[C@@H](C)C[C@H](OC)[C@@H](O)[C@@H](C)C=C(C)[C@H](OC(N)=O)[C@@H](OC)C=CC=C(C)C(=O)N2,–,1.48 µM (active)
Cc1ccccc1C(=O)Nc1ccc(C(=O)N2CCCC(O)c3cc(Cl)ccc32)c(C)c1 (stereo not given),23.2% (inactive),–
FC(F)c1nc2ccccc2n1-c1nc(N2CCOCC2)nc(N2CCOCC2)n1,–,1.48 µM (active)
NC(=NCCCCCCN=C(N)N=C(N)Nc1ccc(Cl)cc1)N=C(N)Nc1ccc(Cl)cc1,–,5.26 µM (active)
CCN1CCN(C(=O)N[C@H](C(=O)N[C@@H]2C(=O)N3C(C(=O)O)=C(CSc4nnnn4C)CS[C@@H]23)c2ccc(O)cc2)C(=O)C1=O,17.1% [at 9.22 µM] (inactive),–
Cc1cn([C@@H]2O[C@H](CO)[C@@H](O)[C@H]2F)c(=O)[nH]c1=O,5.38% (inactive),–
O=C(C[C@@H]1CC=CCCC(=O)O[C@H](c2ccccc2)CNC1=O)NCc1ccc(Cl)cc1,4.7% (inactive),–
Cc1ccc(O)c(C(CCN(C(C)C)C(C)C)c2ccccc2)c1 (stereo not given),-2.91% (inactive),–
COc1ccc(CCC(=O)c2c(O)cc(O[C@@H]3O[C@H](CO)[C@@H](O)[C@H](O)[C@@H]3O[C@@H]3O[C@@H](C)[C@H](O)[C@@H](O)[C@@H]3O)cc2O)cc1O,–,13.2 µM (active)
Oc1cc(-c2nc(-c3ccccc3)[nH]c2-c2ccncc2)ccc1Cl,–,18.7 µM (active)
Cn1cc(C[C@@H](N)C(=O)O)c2ccccc21,11.6% [at 16.1 µM] (inactive),–
N#Cc1c(NC(=O)c2cccc3ccccc23)sc2c1CCCC2,–,4.69 µM (active)
O=C(Nc1cc2cc[nH]c2cn1)c1ccccc1,–,14.8 µM (active)
CC(C)(C)[C@H](NC(=O)c1ccc(N)c(Cl)c1)C(=O)N1CCC[C@@H]1C(=O)N[C@H](C#N)CC(=O)O,–,1.05 µM (active)
O=c1c(O)c(-c2ccc(O)c(O)c2)oc2cc(O)ccc12,–,20.9 µM (active)
CN(N=O)C(=O)N[C@H]1C(O)OC(CO)[C@@H](O)[C@H]1O (stereo not given in full),2.68% (inactive),–
O=C(CN1C(=O)C2(CCCC2)NC[C@H]1c1cc(F)cc(F)c1)Nc1ccc2c(c1)C[C@@]1(C2)C(=O)Nc2ncccc21,8.82% (inactive),–
COc1ccc([C@@H]2CNC(=O)C2)cc1OC1CCCC1,–,1.32 µM (active)
FC(F)(F)c1ccc(Nc2nc3ccc(Oc4ccnc(-c5ncc(C(F)(F)F)[nH]5)c4)cc3[nH]2)cc1,–,16.6 µM (active)
